From the supplement of paper PMC7156485
± gives the standard deviation of the averaged measurements.

tested on: HCC1569; assay: cell number relative to DMSO (% of DMSO); higher = more cells (less growth inhibition / toxicity); details: concentration: 10 µM; 24 h
How it was run: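 HCC1569 and TDF cells (800 per well, 384-well plates, RPMI with 10% FBS) were treated with compounds at 10 µM for 24 h at 37 °C, in triplicate. Cells were fixed in 3.7% formaldehyde and stained with a rabbit anti-H1.0 antibody, an AlexaFluor 647 secondary and DAPI; six fields per well were imaged at ×10. H1.0 nuclear intensity or cell number is expressed as percent of the plate DMSO control, taking the median of replicates. HCC1569 values were smoothed for positional effects.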
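Further: TDF denotes transformed human dermal fibroblasts of mesenchymal origin.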

Structure (SMILES) | cell number
COc1ccc(-c2ccc3cc(C(=O)O)ccc3c2)cc1C12CC3CC(CC(C3)C1)C2 [Adapalene] | 85.4
COc1ccc(-c2cnc3c(-c4ccsc4)cnn3c2)cc1 [VEGF Receptor 2 Kinase Inhibitor IV] | 94.9
Cl.O=C(O)C1CCCN(CCC=C(c2ccccc2)c2ccccc2)C1 (centres undefined) | 97.9
COC(=O)c1sccc1S(=O)(=O)Nc1ccc(Nc2ccccc2)cc1OC | 99.7
CC(CN1c2ccccc2Sc2ccccc21)N(C)C.Cl (centres undefined) | 105
O=c1[nH]c2ccccc2n1CCN1CCN(c2cccc(C(F)(F)F)c2)CC1 | 103
O=C1C=C(CO)OCC1=O [5-hydroxy-2-(hydroxymethyl)-4H-pyran-4-one] | 105
O=C1C(=O)C(c2ccc(O)c(O)c2)Oc2cc(O)cc(O)c21 (centres undefined) [2-(3,4-dihydroxyphenyl)-3,5,7-trihydroxy-4H-chromen-4-one] | 81.2
O=C(O)CNC(=O)C(CS)Cc1ccccc1 (racemic) [DL-Thiorphan] | 105
CCN(CC)CCNC(=O)c1cc(Cl)c(N)cc1OC [Metoclopramide] | 102
C=C1C(=CC=C2CCCC3(C)C2CCC3C(C)CCCC(C)C)CC(O)CC1O (centres undefined) [Alfacalcidol] | 100
C=CCSC[C@H](N)C(=O)O [(2R)-3-(allylsulfanyl)-2-aminopropanoic acid] | 103
O=C(O)c1cc(-c2ccc(F)cc2F)ccc1O [Diflunisal] | 102
CCCNCC(O)COc1ccccc1C(=O)CCc1ccccc1 (centres undefined) [Propafenone] | 103
O=C1NC(=O)C(c2ccccc2)(c2ccccc2)N1 [5,5-Diphenylhydantoin] | 99.8
COc1cc2nc(N3CCN(C(=O)C4CCCO4)CC3)nc(N)c2cc1OC (centres undefined) [Terazosin] | 99.9
Nc1ccc(S(=O)(=O)Nc2ccnn2-c2ccccc2)cc1 [Sulfaphenazole] | 107
COc1ccc2cc(C(C)C(=O)O)ccc2c1 (centres undefined) [Naproxen] | 99.9
COc1cc2c3cc1Oc1c(OC)c(OC)cc4c1C(Cc1ccc(OC(=O)c5ccc([N+](=O)[O-])cc5)c(c1)Oc1ccc(cc1)CC3N(C)CC2)N(C)CC4 (centres undefined) [E6 Berbamine] | 90.2
CC(Cc1ccc(O)c(O)c1)(NN)C(=O)O.O (centres undefined) [Carbidopa.H2O] | 103

Structure (SMILES) | cell number
COC(=O)C1C(O)CCC2CN3CCc4c([nH]c5ccccc45)C3CC21.Cl (centres undefined) [Rauwolscine] | 103
CC12C=CC(=O)C=C1CCC1C2C(=O)CC2(C)C1CCC2(O)C(=O)CO (centres undefined) [Prednisone] | 101
O=c1[nH]c(=O)c2nc3ccccc3nc2[nH]1 [Alloxazine] | 101
CCCCCCCCCCCCCCCC(=O)OCC(COP(=O)(O)O)OC(=O)CCCCCCCCCCCCCCC (centres undefined) [Dipalmitoylphosphatidic acid] | 94.8
C=C1CC2C3C=C(C)C4=CC(=O)CCC4(C)C3CCC2(C)C1(OC(C)=O)C(C)=O (centres undefined) [Melengestrol Acetate] | 102
CCCCCCC=CCCCCCCCCCC(=O)O [11(Z)-Octadecenoic acid] | 99.8
CN(C)CCCN1c2ccccc2Sc2ccccc21.Cl [Promazine hydrochloride] | 103
CC(C)C1NC(=O)C(CCCCN)NC(=O)C(Cc2c[nH]c3ccccc23)NC(=O)C(Cc2ccc(O)cc2)NC(=O)C(C)N(C)C(=O)C(Cc2ccccc2)NC1=O (centres undefined) [Seglitide] | 89.8
COc1cc2c(cc1OC)C(c1ccccc1)CN(C)CC2.O=C(O)C=CC(=O)O (centres undefined) | 101
O=C(NOCC1CC1)c1ccc(F)c(F)c1Nc1ccc(I)cc1Cl | 77.6
Cl.N[C@@H](CCC(=O)O)C(=O)O [L-Glutamic acid hydrochloride] | 103
COc1cc(C=Cc2ccccc2)oc(=O)c1 [5,6-Dehydrokawain] | 104
CNC1C(O)C(NC)C2OC3(O)C(=O)CC(C)OC3OC2C1O (centres undefined) [Spectinomycin] | 104
CCN(CC)CCCC(C)Nc1ccnc2cc(Cl)ccc12.O=P(O)(O)O.O=P(O)(O)O (centres undefined) [Chloroquine diphosphate] | 98.3
COCc1c(C(C)C)nc(C(C)C)c(C=CC(O)CC(O)CC(=O)O)c1-c1ccc(F)cc1 (centres undefined) [Cerivastatin] | 97.3
CCC=CCC=CCC=CCCCCCCCCCC(=O)O [Eicosatrienoic acid] | 101 ± 2.8
CC(Cc1ccccc1)(NC(=O)CN)c1ccccc1.Cl (centres undefined) | 97.7
CCCCCCCCCCCCCCCC(=O)NCCc1ccc(O)c(O)c1 [Palmitoyl dopamine] | 92.7
COC1=C2CC(C)=c3c(C(C)=O)c(OC)c(O)c4c3c2c2c(cc(OC)c3c(OC)cc(O)c4c32)C(=O)C1=O [Hypocrellin B] | 101
